# Reference: PubChem BioAssay (NCI)
# About 83,000 compounds went through this panel and 20% of them were active in at least one assay; those are over-represented in the sample as a whole.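 Negative percent growth values reflect cell death: -40 means 40% of the cells present at the start died, and -100 means all died.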 Unmarked numbers belong to inactive results. The source made the active and inactive calls. How the source made its calls: active means growth percent below 10; inactive means the rest.
# Columns and labels:
# Assay in all cases: NCI-60 one-dose screen, 48 h (100 = growth as untreated, 0 = no growth, -100 = all killed)
# SR leukemia = conditions: 10 µM unless noted
# RPMI-8226 leukemia = conditions: 10 µM unless noted
# OVCAR-8 ovarian = conditions: 10 µM unless noted
# OVCAR-5 ovarian = conditions: 10 µM unless noted
# OVCAR-4 ovarian = conditions: 10 µM unless noted
# SK-OV-3 ovarian = conditions: 10 µM unless noted
# IGROV1 ovarian = conditions: 10 µM unless noted
# OVCAR-3 ovarian = conditions: 10 µM unless noted
# HS 578T breast = conditions: 10 µM
# T-47D breast = conditions: 10 µM unless noted
# BT-549 breast = conditions: 10 µM unless noted
# MDA-MB-435 melanoma = conditions: 10 µM unless noted
# SW-620 colon = conditions: 10 µM unless noted
# MCF7 breast = conditions: 10 µM unless noted
# HCT-116 colon = conditions: 10 µM unless noted
# HCC-2998 colon = conditions: 10 µM unless noted
# KM12 colon = conditions: 10 µM unless noted
# NCI/ADR-RES ovarian = conditions: 10 µM unless noted
SMILES,growth (SR leukemia),growth (RPMI-8226 leukemia),growth (OVCAR-8 ovarian),growth (OVCAR-5 ovarian),growth (OVCAR-4 ovarian),growth (SK-OV-3 ovarian),growth (IGROV1 ovarian),growth (OVCAR-3 ovarian),growth (HS 578T breast),growth (T-47D breast),growth (BT-549 breast),growth (MDA-MB-435 melanoma),growth (SW-620 colon),growth (MCF7 breast),growth (HCT-116 colon),growth (HCC-2998 colon),growth (KM12 colon),growth (NCI/ADR-RES ovarian)
CCn1c(CN2CCN(Cc3ccccc3)CC2)nc2cc(NC(=O)c3cccs3)ccc21,-9.71% (active),-27.6% (active),-61.8% (active),4.74% (active),-51.2% (active),-95.1% (active),-83% (active),-94.5% (active),-25.3% (active),-62.5% (active),-30.9% (active),-89% (active),-82.8% (active),-88.1% (active),0.264% (active),-88.9% (active),-93.5% (active),–
O=C(NNC(=S)Nc1ccccc1)c1ccc(Nc2ncnc3c2cnn3-c2cccc(Br)c2)cc1,115%,110%,110%,105%,106%,101%,107%,107%,105%,–,104%,105%,104%,103%,98.9%,104%,107%,105%
COc1cc2c(cc1OC)C(=O)C(Br)CC2 (stereo not drawn),19.8%,20.6%,33%,73.7%,52.7%,83.2%,41.7%,38.9%,88.8%,36.3%,16.1%,20.2%,25.1%,40.9%,7.03% (active),90.6%,88.9%,–
COc1ccc(C(=O)/C=C/c2cn(-c3ccccc3)nc2-c2cccc(Nc3ccnc4cc(Cl)ccc34)c2)cc1,8.4% (active),66.7%,91.1%,111%,115%,118%,105%,110%,88.8%,97.1%,100%,66%,97.8%,85.8%,91.9%,109%,94.9%,–
O=C(NCC(c1ccsc1)N1CCCCCC1)c1ccc(C(F)(F)F)cc1 (stereo not drawn),85.8%,88.8%,102%,106%,94.6%,109%,96.8%,103%,102%,91.7%,99.8%,91.8%,96.6%,94.5%,88.9%,102%,76.8%,–
COc1ccc(/C=c2\c(=O)n(-c3ccccc3)c3nn4c(n23)=NNC42CCCCC2)cc1,115%,107%,95.1%,113%,106%,95.5%,88.5%,95.9%,104%,–,97.3%,110%,103%,96.6%,95.8%,107%,102%,99.4%
O=C(O)c1ccccc1N=Cc1ccccc1,95.9%,101%,106%,108%,107%,104%,101%,115%,106%,101%,112%,95.2%,107%,109%,101%,102%,105%,–
C#CC[C@@H]1C[C@]2(C)[C@H]3CC[C@@H]4[C@H]5C(C(=C)C)CC[C@]5(C(=O)NCCCN5CCN(CCCN)CC5)CC[C@@]4(C)[C@]3(C)CC[C@H]2C(C)(C)[C@H]1OC(C)=O (stereo partly drawn),-13.6% (active),-48.5% (active),-6.54% (active),-61.3% (active),-42.3% (active),108%,-46.7% (active),-83% (active),14.8%,–,75.6%,-73.3% (active),-79.4% (active),-75.4% (active),-95.3% (active),-23.5% (active),-74.6% (active),38.8%
CNCCCNc1ccnc2cc(Cl)ccc12,3.67% (active),-12.3% (active),1.62% (active),13.1%,-21.3% (active),5.19% (active),-21.7% (active),-31.2% (active),-3.8% (active),-5.41% (active),-10.3% (active),-98% (active),-23.3% (active),2.35% (active),3.6% (active),-78.6% (active),0.517% (active),–
